From PubChem BioAssay (Tox21) come the findings set out here.

Inconclusive results are not listed. Active and inactive are the calls of the source. Unless noted, calls follow the shape of the dose curve; as a rule, active = well fitted curve in the direction sought with a large enough effect in the repeat runs; inconclusive = weak or mixed curves; inactive = no such curve, though single readings can be large; an effect the other way counts as inactive or inconclusive.

Assay [1] can be described thus: qHTS assay to identify small molecule antagonists of the thyroid receptor (TR) signaling pathway - cell viability counter screen (AID 743064). Also: nearly all actives have a fitted effect of over 50% in size. An outline of the steps: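 GH3.TRE-Luc rat pituitary cells dosed after 4 hr plating, co-stimulated with T3 at 1 nM final, incubated 23.5 h at 37 C. Viability measured in the same wells by CellTiter-Fluor fluorescence after 30 min further at 37 C.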
(In qHTS, concentration-response curves come from the screen itself.)

Assay [2] in a line: qHTS assay to identify small molecule antagonists of the thyroid receptor (TR) signaling pathway (AID 743065). Also: series mostly up to about 70 µM; nearly all actives have a fitted effect of over 55% in size. An outline of the steps:
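GH3.TRE-Luc rat pituitary cells (two TREs driving luciferase) were dosed with compound, then stimulated with 1 nM T3 (final) for 23.5 h at 37 C. ONE-Glo luminescence was the read-out, with CellTiter-Fluor fluorescence as the cytotoxicity counter-screen.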

Assay [3] has as its system thyroid hormone receptor (rat, GH3 cells). Put plainly: qHTS assay to identify small molecule agonists of the thyroid receptor (TR) signaling pathway (AID 743066; calls by dose curve; also: potency is read from the fitted curve at half-maximal effect).
Assay [4] deals with Estrogen receptor (Homo sapiens) (UniProt P03372). Kind of assay: qHTS assay to identify small molecule antagonists of the estrogen receptor alpha (ER-alpha) signaling pathway (AID 743069; active = well fitted curve in the direction sought with a large enough effect in the signal ratio in the repeat runs, not every such curve was filed as active; the % refers to the signal ratio). An outline of the steps:
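Beta-lactamase FRET fluorescence is read after 2 hr at room temperature with LiveBLAzer B/G substrate. Before that, ER-alpha-bla HEK293 cells sit 4 hr after plating, then receive compound plus 17beta-estradiol and incubate 18 hr at 37C.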

Assay [5] is described as follows: qHTS assay to identify small molecule antagonists of the estrogen receptor alpha (ER-alpha) signaling pathway - cell viability counter screen (AID 743074; calls by dose curve;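 also: HEK293 cells carrying ER-alpha-UAS-bla reporter stimulated with 17beta-estradiol; nearly all actives have a fitted effect of over 45% in size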).
The target in assay [6] is Estrogen receptor (Homo sapiens) (UniProt P03372). Kind of assay: qHTS assay to identify small molecule agonists of the estrogen receptor alpha (ER-alpha) signaling pathway (AID 743075; calls by dose curve;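 also: HEK293 GripTite cells with ER-alpha and UAS-driven beta-lactamase reporter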).
Sequence of Estrogen receptor (Homo sapiens) (P03372 whole entry, looked up): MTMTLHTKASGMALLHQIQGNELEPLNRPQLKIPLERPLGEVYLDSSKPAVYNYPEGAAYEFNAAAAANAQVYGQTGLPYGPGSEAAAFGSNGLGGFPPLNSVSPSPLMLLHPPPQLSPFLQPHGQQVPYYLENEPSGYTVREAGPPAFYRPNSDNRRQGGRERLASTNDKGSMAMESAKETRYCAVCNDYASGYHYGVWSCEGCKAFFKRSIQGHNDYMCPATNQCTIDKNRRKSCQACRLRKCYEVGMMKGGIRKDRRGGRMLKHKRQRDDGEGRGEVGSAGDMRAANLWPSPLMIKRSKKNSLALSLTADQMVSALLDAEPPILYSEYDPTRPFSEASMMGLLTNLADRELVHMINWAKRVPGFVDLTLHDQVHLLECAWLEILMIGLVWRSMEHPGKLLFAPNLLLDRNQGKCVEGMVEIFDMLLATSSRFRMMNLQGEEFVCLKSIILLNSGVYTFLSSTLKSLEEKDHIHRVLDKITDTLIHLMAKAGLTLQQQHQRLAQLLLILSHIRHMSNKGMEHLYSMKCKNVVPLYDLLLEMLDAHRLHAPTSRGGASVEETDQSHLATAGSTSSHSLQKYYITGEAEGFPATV
Assay [7] has the same target. Kind of assay: qHTS assay to identify small molecule agonists of the estrogen receptor alpha (ER-alpha) signaling pathway using the BG1 cell line (AID 743079). Also: nearly all actives have a fitted effect of over 20% in size.
Assay [8] can be described thus: qHTS assay to identify small molecule antagonists of the estrogen receptor alpha (ER-alpha) signaling pathway using the BG1 cell line (AID 743080; calls by dose curve;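 also: BG1 cells stimulated with 17beta-estradiol alongside compound; series mostly up to about 70 µM; nearly all actives have a fitted effect of over 25% in size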). The essentials:
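Luminescence from a 4×ERE-luciferase reporter in BG1-Luc-4E2 cells served as read-out. Cells, pre-cultured 5 days in stripped-serum phenol-red-free medium, were exposed to compound with 17beta-estradiol co-stimulation for 21.5 h at 37 C.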

Assay [9] can be described thus: qHTS assay to identify small molecule antagonists of the estrogen receptor alpha (ER-alpha) signaling pathway using the BG1 cell line - cell viability counter screen (AID 743081).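 Also: compound given together with 17beta-estradiol as the ER stimulus; series mostly up to about 70 µM; nearly all actives have a fitted effect of over 45% in size.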
Assay [10] deals with Aromatase (Homo sapiens) (UniProt P11511). Put plainly: qHTS assay to identify aromatase inhibitors (AID 743083). Also: series mostly up to about 70 µM; nearly all actives have a fitted effect of over 55% in size.
Sequence of Aromatase (Homo sapiens) (P11511 whole entry, looked up): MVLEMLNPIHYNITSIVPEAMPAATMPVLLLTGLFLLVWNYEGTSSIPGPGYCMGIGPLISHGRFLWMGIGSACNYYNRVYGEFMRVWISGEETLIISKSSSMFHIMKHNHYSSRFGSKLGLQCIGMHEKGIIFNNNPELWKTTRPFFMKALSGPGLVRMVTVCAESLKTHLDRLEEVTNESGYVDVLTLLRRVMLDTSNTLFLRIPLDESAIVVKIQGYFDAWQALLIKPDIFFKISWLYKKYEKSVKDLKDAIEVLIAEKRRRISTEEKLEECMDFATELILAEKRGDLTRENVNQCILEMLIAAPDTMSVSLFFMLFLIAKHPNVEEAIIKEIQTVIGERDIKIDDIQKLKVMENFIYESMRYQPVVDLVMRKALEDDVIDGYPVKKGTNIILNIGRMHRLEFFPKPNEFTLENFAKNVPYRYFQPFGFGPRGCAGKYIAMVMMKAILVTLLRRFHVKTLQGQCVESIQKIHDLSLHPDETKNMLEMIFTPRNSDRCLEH
A short description of assay [11]: qHTS assay to identify aromatase inhibitors - cell viability counter screen (AID 743084).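 Also: cells stimulated with testosterone during compound exposure; nearly all actives have a fitted effect of over 55% in size.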
In assay [12] the target is Aryl hydrocarbon receptor (Homo sapiens) (UniProt P35869). Put plainly: qHTS assay to identify small molecule that activate the aryl hydrocarbon receptor (AhR) signaling pathway (AID 743085).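 Also: HG2L7.5c1 human HepG2 liver cells with stably integrated DRE-driven firefly reporter; series mostly up to about 70 µM; nearly all actives have a fitted effect of over 15% in size.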 The essentials: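 HepG2 cells stably carrying a 20-DRE firefly luciferase reporter (HG2L7.5c1) treated with compound for 24 hr at 37C. Luciferase read by ONE-Glo luminescence, with CellTiter-Fluor viability read first.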
Sequence of Aryl hydrocarbon receptor (Homo sapiens) (P35869 whole entry, looked up): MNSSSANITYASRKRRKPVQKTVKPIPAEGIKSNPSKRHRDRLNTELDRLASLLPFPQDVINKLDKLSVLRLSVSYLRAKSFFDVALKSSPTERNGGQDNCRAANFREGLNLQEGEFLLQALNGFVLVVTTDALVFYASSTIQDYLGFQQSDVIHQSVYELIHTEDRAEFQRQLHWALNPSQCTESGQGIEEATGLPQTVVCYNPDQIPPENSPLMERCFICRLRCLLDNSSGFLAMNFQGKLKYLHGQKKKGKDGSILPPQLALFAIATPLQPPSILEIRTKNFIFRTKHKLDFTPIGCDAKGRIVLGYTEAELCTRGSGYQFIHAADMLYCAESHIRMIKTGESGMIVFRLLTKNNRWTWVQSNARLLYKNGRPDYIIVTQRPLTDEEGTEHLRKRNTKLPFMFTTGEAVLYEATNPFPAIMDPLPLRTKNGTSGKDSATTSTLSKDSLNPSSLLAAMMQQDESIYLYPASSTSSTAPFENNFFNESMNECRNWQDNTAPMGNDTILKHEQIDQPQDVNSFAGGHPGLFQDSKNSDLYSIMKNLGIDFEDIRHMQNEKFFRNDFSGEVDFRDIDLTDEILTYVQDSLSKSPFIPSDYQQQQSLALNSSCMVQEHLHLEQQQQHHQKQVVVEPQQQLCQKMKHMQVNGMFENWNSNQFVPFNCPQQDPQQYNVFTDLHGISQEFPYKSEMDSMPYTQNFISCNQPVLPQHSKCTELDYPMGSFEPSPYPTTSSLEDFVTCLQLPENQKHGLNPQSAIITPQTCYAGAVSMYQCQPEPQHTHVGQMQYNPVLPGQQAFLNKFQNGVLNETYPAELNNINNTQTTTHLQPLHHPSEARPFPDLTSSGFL

Assay [13] in a line: qHTS assay to identify small molecule that activate the aryl hydrocarbon receptor (AhR) signaling pathway - cell viability counter screen (AID 743086). Also: series mostly up to about 70 µM; nearly all actives have a fitted effect of over 45% in size. An outline of the steps:
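HepG2-AhR-luc (HG2L7.5c1) cells, 4000/well, treated 24 h at 37 C with compound; viability measured as CellTiter-Fluor fluorescence after 30 min in the same wells as the luciferase read.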

Assay [14] has as its target Peroxisome proliferator-activated receptor gamma (Homo sapiens) (UniProt P37231). Put plainly: qHTS assay to identify small molecule agonists of the peroxisome proliferator-activated receptor gamma (PPARg) signaling pathway (AID 743094; active = well fitted activation curve with a large enough effect in the signal ratio in the repeat runs, not every such curve was filed as active; the % refers to the signal ratio). The essentials: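 HEK293H PPARg-bla cells, 5 h settle at 37C/5% CO2; compound (DMSO) 17 h, 37C; B/G FRET substrate 1 h RT; fluorescence intensity read-out. qHTS format.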

For assay [15] the target is unchanged. Kind of assay: qHTS assay to identify small molecule antagonists of the peroxisome proliferator-activated receptor gamma (PPARg) signaling pathway (AID 743191; calls by dose curve; also: series mostly up to about 63 µM; nearly all actives have a fitted effect of over 30% in size). An outline of the steps:
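GeneBLAzer PPARg UAS-bla HEK293H cells, 5 h post-plating, exposed to compounds 17 h at 37C. LiveBLAzer B/G FRET substrate added for 1 h at room temperature; beta-lactamase reporter read by fluorescence intensity.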

A short description of assay [16]: qHTS assay to identify small molecule antagonists of the peroxisome proliferator-activated receptor gamma (PPARg) signaling pathway - cell viability counter screen (AID 743194). Also: nearly all actives have a fitted effect of over 55% in size. An outline of the steps: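 Cytotoxicity counter screen in PPARg-bla HEK293H cells, same wells as reporter assay. Compounds plus 50 nM rosiglitazone (final) for 17 h at 37 C, then viability read by CellTiter-Glo luminescence.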

Assay [17] is described as follows: qHTS assay for small molecule agonists of the antioxidant response element (ARE) signaling pathway (AID 743202; active = well fitted activation curve with a large enough effect in the signal ratio in the repeat runs, not every such curve was filed as active; the % refers to the signal ratio). An outline of the steps: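 HepG2 ARE-bla reporter line, 2,000 cells/well; 5 h preincubation 37 C/5% CO2; compound (DMSO) 16 h 37 C; B/G FRET substrate 2 h RT; fluorescence intensity.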
Assay [18] is described as follows: qHTS assay for small molecule agonists of the antioxidant response element (ARE) signaling pathway - cell viability counter screen (AID 743203; calls by dose curve; also: nearly all actives have a fitted effect of over 55% in size). An outline of the steps: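 Luminescence read-out (CellTiter-Glo, 30 min at room temperature) measured cell viability in the same wells as the ARE beta-lactamase reporter. HepG2 ARE-bla cells were treated with compounds for 16 hrs at 37C/5% CO2.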

Assay [19] can be described thus: qHTS assay for small molecule activators of the heat shock response signaling pathway - cell viability counter screen (AID 743209). Also: nearly all actives have a fitted effect of over 50% in size. An outline of the steps: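 HSE-bla HeLa; 1500 cells/well; overnight 37 C, 5% CO2; compound 5 h 37 C; LiveBLAzer B/G substrate 2.5 h RT; CellTiter-Glo 30 min RT; luminescence.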
The nature of assay [20]: qHTS assay for small molecule activators of the heat shock response signaling pathway (AID 743210; active = well fitted activation curve with a large enough effect in the signal ratio in the repeat runs, with a control signal flat, not every such curve was filed as active; the % refers to the signal ratio;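 also: HeLa cells with beta-lactamase reporter driven by heat shock elements; series mostly up to about 63 µM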). The essentials:
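Beta-lactamase reporter read-out: FRET substrate fluorescence after 2.5 h at RT, following 5 h compound treatment at 37 C of HeLa cells carrying HSE-driven bla reporter; quantitative HTS format.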

Sequence of Peroxisome proliferator-activated receptor gamma (Homo sapiens) (P37231 whole entry, looked up): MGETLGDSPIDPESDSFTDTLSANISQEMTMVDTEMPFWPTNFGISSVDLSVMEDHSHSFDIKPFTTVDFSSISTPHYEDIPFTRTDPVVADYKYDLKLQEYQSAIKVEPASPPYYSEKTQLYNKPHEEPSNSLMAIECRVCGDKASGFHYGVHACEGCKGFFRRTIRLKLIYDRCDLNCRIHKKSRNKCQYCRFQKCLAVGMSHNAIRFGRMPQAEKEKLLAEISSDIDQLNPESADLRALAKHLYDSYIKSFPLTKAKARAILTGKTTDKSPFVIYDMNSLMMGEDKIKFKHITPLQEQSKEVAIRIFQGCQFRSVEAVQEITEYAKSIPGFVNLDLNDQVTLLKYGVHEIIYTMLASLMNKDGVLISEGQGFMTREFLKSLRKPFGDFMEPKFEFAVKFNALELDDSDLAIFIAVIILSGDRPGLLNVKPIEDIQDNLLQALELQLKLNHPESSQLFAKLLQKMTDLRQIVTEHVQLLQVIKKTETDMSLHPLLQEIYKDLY

As to `CC(C)(C)C1(CCc2ccc(Cl)cc2)CO1` (stereo not given), the Potency result in assay [1], in assay [2], in [3], in [4], in [5] and in assay [6] was “inactive” each time. Further, the Potency entry in [7], in [8], in [9], in assay [10], in assay [11] and in [12] was “inactive” in each case. For the same molecule, the Potency entry in [13], in assay [15], in [16], in assay [17], in assay [18] and in assay [19] was “inactive” each time. The Potency result in assay [20] is “inactive”. Further, in [14], the result was inactive.

Regarding `CC(=O)NNC(C)=O`, the Potency entry in [1], in assay [2], in assay [3], in assay [4], in [5] and in [6] was “inactive” each time. The Potency result in assay [7], in assay [8], in assay [9], in assay [10], in assay [11] and in assay [12] was “inactive” throughout. Also, the Potency result in [13], in assay [16], in assay [18] and in assay [19] was “inactive” each time.

`CC(=O)OCCC(C)CC(C)(C)C` (stereo not given): the Potency entry in assay [1], in [2], in [4], in assay [5], in assay [6] and in assay [7] was “inactive” throughout. For the same molecule, the Potency entry in [8], in assay [9], in [10], in [11], in assay [12] and in [13] was “inactive” throughout. The Potency entry in [15], in [16], in assay [17], in assay [18], in assay [19] and in assay [20] was “inactive” in each case. In addition, the Potency in assay [3] was 24.3 µM (active). Besides, in assay [14], the molecule was classed as inactive.

Turning to `CC(=O)OCCC1CCCCC1`, the Potency entry in assay [1], in [2], in assay [3], in assay [4], in [5] and in assay [6] was “inactive” throughout. Also, the Potency entry in [7], in assay [8], in assay [9], in [10], in assay [11] and in assay [12] was “inactive” in each case. For the same molecule, the Potency result in [13], in [15], in [16], in assay [18], in assay [19] and in assay [20] was “inactive” throughout. In addition, in assay [14], the call was inactive.

Regarding `OCC(CO)n1cnc(-c2ccc(F)cc2)c1-c1ccnc(Oc2ccccc2)n1`, the Potency entry in assay [1], in assay [2], in [3], in assay [4], in assay [5] and in assay [6] was “inactive” each time. For the same molecule, the Potency result in assay [7], in assay [8], in assay [9], in [10], in assay [11] and in assay [12] was “inactive” in each case. The Potency result in [13], in assay [15], in assay [16], in assay [18], in [19] and in assay [20] was “inactive” in each case. Also, the outcome in [14] was inactive.

On to `CC(C)N(C)C`, for which the Potency entry in [1], in [2], in [3], in assay [4], in assay [5] and in assay [6] was “inactive” each time. The Potency result in assay [7], in assay [8], in [9], in assay [10], in [11] and in [12] was “inactive” in each case. Besides, the Potency result in assay [13], in assay [15], in [16], in assay [17], in [18] and in assay [19] was “inactive” each time. In [14], the outcome was inactive.

With `COC(C)(C)OC`, the Potency entry in assay [1], in assay [2], in [3], in assay [4], in [5] and in assay [6] was “inactive” throughout. For the same molecule, the Potency entry in assay [7], in assay [8], in [9], in assay [10], in [11] and in assay [12] was “inactive” in each case. Also, the Potency result in [13], in assay [16], in [18] and in [20] was “inactive” in each case. Also, in assay [14], the result was inactive.
